Screening data (PubChem BioAssay)
Vaccinia Venus – vaccinia inhibition (Venus reporter); hit rate 0.46% among 330,000; Vaccinia virus Venus reporter expression, fluorescence; Potency, µM (doses to about 36.5 µM), for inactives: at the top dose activity change, negative = inhibition, usual class: inhibitors; calls by dose curve; tested in A549 cells; further: potency means the concentration at half of the fitted maximal effect; nearly all actives have a fitted effect of over 30% in size
HCMV antiviral – inhibitors of human cytomegalovirus | HFF cells, HCMV-luciferase reporter, 72 h; stronger effect = lower value | activity change, negative = inhibition, % at 57.5 µM | hit rate 4.5% among 410,000 | AID 1259415; in the data active means activity change below about -60%; inconclusive means no clear call, values can overlap the other calls; inactive means above about -39%
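Inhibition of viral replication was scored as loss of reporter luminescence in HFFs infected with HCMV-luciferase (MOI 1 PFU/cell) for 72 h; compounds tested at 2 doses, normalized to buffer and Salinomycin controls.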
HCV inh – blocks hepatitis C virus. hit rate 3.4% among 340,000. Potency, µM (highest dose often 41.8 µM), without a hit: top-dose activity change, negative = inhibition, actives largely listed as inhibitors. Huh7.5.1 HCVcc-Cre infection, luciferase reporter, 44 h; active means well fitted inhibition curve with a large enough effect; inconclusive means small, poorly fitted or top-dose-only effect, or another doubt; inactive means no such curve, though single readings can be large or run the other way; further: potency means the concentration at half of the fitted maximal effect
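Antiviral activity was scored by luciferase reporter output from cells infected with HCVcc-Cre (~0.5 moi) in presence of compound, 44 h infection period, cells seeded 1,000/well 4 h prior.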
VACV mCherry inh – vaccinia inhibition (mCherry reporter); Vaccinia virus mCherry reporter infection, fluorescence; Potency, µM (highest dose often 36.5 µM), inactives show at the top dose activity change, negative = inhibition, most hits filed as inhibitors; hit rate 0.63% among 310,000; calls by dose curve; tested in A549 cells; further: potency means the concentration at half of the fitted maximal effect; nearly all actives have a fitted effect of over 35% in size
FMDV antiviral – antivirals against foot and mouth disease virus. hit rate 1.2% among 410,000. FMDV antiviral cell-based qHTS. Potency, µM (top dose mostly 57.9 µM), without a hit: at the top dose activity change, negative = inhibition, actives largely listed as inhibitors; calls by dose curve; tested in HEK293T cells; further: read-out not given here; potency means the concentration at half of the fitted maximal effect; nearly all actives have a fitted effect of over 45% in size
An asterisk follows results filed as active; [ ] = another dose, or the depositor's remark. Compounds with a hit are over-represented: about 7.3% of the library has one in this group of screens. On the % scale 0 is the no-effect control and ±100 the full control effect.

What do the screens show for `COc1ccc(NC(=O)CN2CCCN(Cc3ccc(Cl)cc3)S2(=O)=O)cc1Cl`?
Vaccinia Venus: -9%; HCMV antiviral: -30; VACV mCherry inh: -12%; FMDV antiviral: 0%

Results for O=C(c1ccc2c(=O)n(CC3CCCO3)c(=S)[nH]c2c1)N1CCN(C(=O)c2ccco2)CC1 (stereo unspecified) ?
Vaccinia Venus: -16%; VACV mCherry inh: -24%

What do the screens show for `COCc1ccc(C(=O)NC2CCCc3c2cnn3-c2ccc(C)c(C)c2)o1` (stereo unspecified)?
HCMV antiviral: -77*; HCV inh: inconclusive; FMDV antiviral: inconclusive

What do the screens show for `CCOC1=C2[C@H](c3ccc(CC)cc3)N(S(=O)(=O)c3ccc(C)cc3)C[C@H]2C(C#N)(C#N)C(C#N)(C#N)C1`?
Vaccinia Venus: 3%; HCMV antiviral: -74*; VACV mCherry inh: inactive; FMDV antiviral: 35µM*

Results for COc1ccc(C(=O)Nc2ccccn2)cc1 ?
Vaccinia Venus: 16%; HCMV antiviral: 34; HCV inh: 4%; VACV mCherry inh: 10%; FMDV antiviral: 5%

Results for O=C1NC[C@H](Cc2ccccc2)N(C[C@@H]2CCCN2C[C@H](Cc2ccc(O)cc2)N2C[C@H](Cc3ccc(O)cc3)N(CCc3ccccc3)C(=O)C2=O)C1=O ?
Vaccinia Venus: -8%; HCMV antiviral: -16; VACV mCherry inh: 0%; FMDV antiviral: -3%

What do the screens show for `COc1ccc(C(=O)N2CCN(c3ncnc4c(-c5ccccc5)nsc34)CC2)cc1`?
Vaccinia Venus: -2%; HCMV antiviral: -6; HCV inh: -6%; VACV mCherry inh: -6%; FMDV antiviral: inconclusive

Results for CC(C)(C)OC(=O)N1CCN(C(=O)c2nc[nH]c2C(=O)N2CCN(c3ccccc3)CC2)CC1 ?
Vaccinia Venus: -9%; HCMV antiviral: -3; HCV inh: -7%; VACV mCherry inh: -13%; FMDV antiviral: -9%

How did Cc1ccccc1NS(=O)(=O)c1ccc(C(=O)NCC(C)(C)N2CCOCC2)cc1 do in these assays?
Vaccinia Venus: -17%; HCMV antiviral: -67*; HCV inh: inconclusive; VACV mCherry inh: -3%; FMDV antiviral: -29%

Results for NC(=O)[C@@H]1CCCN1C(=O)CC1(c2cccc(F)c2)CC(=O)N(C2CCCC2)C1=O (stereo partly specified) ?
Vaccinia Venus: 2%; VACV mCherry inh: -4%; FMDV antiviral: -14%

How did CCCSc1nc2cc(OC)c(OC)cc2c(=N)n1CCCN1CCOCC1 do in these assays?
Vaccinia Venus: inconclusive; HCMV antiviral: -25; HCV inh: 11µM*; VACV mCherry inh: inconclusive; FMDV antiviral: -20%

How did CCc1ccc(NC(=O)CC2C(=O)N(c3cccc(OC)c3)C(=O)N2Cc2ccc(F)cc2)cc1 (stereo unspecified) do in these assays?
Vaccinia Venus: -22%; HCMV antiviral: -18; VACV mCherry inh: -10%; FMDV antiviral: -11%

What do the screens show for `Oc1ccc(C23CCCC2C2(CCCC2)c2ccc(O)cc2O3)c(O)c1` (stereo unspecified)?
HCMV antiviral: inconclusive; HCV inh: 10µM*; FMDV antiviral: -24%

How did COc1ccc(C(=O)NNC(=S)NC(=O)/C=C/c2cccs2)cc1 do in these assays?
Vaccinia Venus: -4%; HCMV antiviral: -7; HCV inh: inconclusive; VACV mCherry inh: -15%; FMDV antiviral: -19%

Results for Cc1ccccc1Cn1cccc(C(=O)Nc2nc3ccccc3s2)c1=O ?
Vaccinia Venus: -26%; HCMV antiviral: -71*; VACV mCherry inh: -24%; FMDV antiviral: 22µM*

Results for Cc1ccc(/C=C/c2onc(C)c2S(=O)(=O)N2CCC(C(=O)Nc3cccc(C#N)c3)CC2)cc1 ?
Vaccinia Venus: inconclusive; HCMV antiviral: -3; VACV mCherry inh: -22%; FMDV antiviral: inconclusive

How did O=C(Nc1cccc(S(=O)(=O)c2cccc(NC(=O)C3CC3)c2)c1)C1CC1 do in these assays?
Vaccinia Venus: inconclusive; HCMV antiviral: inconclusive; HCV inh: 5.6µM*; VACV mCherry inh: -14%

How did CCNS(=O)(=O)c1ccc(CCC(=O)N2CCN(c3cccc(Cl)c3)CC2)cc1 do in these assays?
Vaccinia Venus: -14%; HCMV antiviral: -23; HCV inh: inconclusive; VACV mCherry inh: -28%; FMDV antiviral: 28µM*

What do the screens show for `O=C(c1ccc2c(c1)OCCO2)N(Cc1cccnc1)c1nc2c(F)cccc2s1`?
Vaccinia Venus: -7%[7.34 µM]; HCMV antiviral: -20; VACV mCherry inh: -11%[7.34 µM]; FMDV antiviral: -30%

What do the screens show for `Cn1nc(C(C)(C)C)cc1C(=O)NCc1ccc2c(c1)OCO2`?
HCMV antiviral: -83*; HCV inh: 1µM*; FMDV antiviral: inconclusive
